DAX1 inh: NR0B1 (DAX1) inhibition; P51843; hit rate 0.99% among 340,000; inhibition, % at 6.75 µM; HEK293 Gal4-DAX1 luciferase reporter, luminescence; AID 504766;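 active = inhibition above the mean over all tested compounds plus 3 SD, cut at about 4.2% in these data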;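 also: 0% = DAX1-transfected cells with DMSO and 100% = empty-vector control cells with DMSO; inhibition shows as a rise in luminescence from relieved DAX1 repression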
HSP90 inh: inhibitors of HSP90 luciferase refolding in rabbit reticulocyte lysate; AID 1789; hit rate 0.91% among 290,000; inhibition, % at 5.6 µM; luciferase refolding luminescence, 3 h;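 active = inhibition above the screen-wide mean plus 3 SD, computed separately per campaign, cut at about 16% in these data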;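 also: 0% = DMSO wells and 100% = 60 µM geldanamycin wells; inhibitors lower the luminescence because luciferase stays unfolded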
AHR activator: activators of human aryl hydrocarbon receptor; P35869; AHR-responsive luciferase reporter cells, luminescence; activation, % at 5 µM; hit rate 2.5% among 320,000; in the data active = activation above about 47%;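 also: 0% = vehicle wells and 100% = reference agonist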
HSF1 inhib: HSF1 inhibition; NIH3T3-HGL HSE-luciferase, MG132-induced, luminescence 8 h; active compounds read low; activity change, negative = inhibition, % at 7.5 µM (by protocol); hit rate 0.77% among 300,000;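 active = more than half of replicate wells show activity change below -50%, luminescence cut by over half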;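 also: luciferase reports HSF-1 transcriptional activity via heat shock element; 0% = median of DMSO wells and -100% = zero luminescence signal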
HSF-1 act: increases HSF-1 driven luciferase reporter signal; NIH3T3-HGL HSF-1 luciferase reporter, MG132, 8 h; 100% = twice DMSO control signal; activation, % at 9 µM; hit rate 1.7% among 300,000; AID 504408;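 active = mean replicate activation of at least 50% with a set share of replicates each reaching 50%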;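 also: 0% = median of the neutral control wells and 100% = twice that signal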
FXN GAA850 act: activators of GAA850 frataxin (FXN) promoter. HEK293 lucGAA850 FXN promoter luciferase reporter, 24 h; percent of 10 µM SAHA response. activation, % at 6 µM. hit rate 0.56% among 360,000;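 active = activation above the average of all compounds screened plus 3 SD, cutoff fixed separately per campaign, cut at about 7.5% in these data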;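 also: 0% = DMSO wells and 100% = 10 µM SAHA wells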
GAA30 counter: counter-screen for GAA850 frataxin promoter activators: GAA30 promoter activation; HEK293 lucGAA30 FXN promoter luciferase, 24 h; DMSO = 0%, 5 µM ipriflavone = 100%; hit rate 66% among 1,900; activation, % at 6 µM; shares compounds with FXN GAA850 act;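 active = mean activation above the mean of solvent-only control wells plus 3 SD, cut at about 22% in these data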;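 also: counterscreen of GAA850 promoter hits where activity marks nonselective or luminescence artifacts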
GAA850 confirm: GAA850 FXN promoter activation confirmation; shares compounds with FXN GAA850 act; hit rate 86% among 1,900; AID 588351; activation, % at 6 µM; HEK293 lucGAA850 FXN promoter luciferase reporter, 24 h; 100% = activation by SAHA;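 active = mean activation above a set limit taken from the primary screen, cut at about 8% in these data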;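 also: 0% = DMSO wells and 100% = 10 µM SAHA wells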
An asterisk follows results filed as active. In the library only some 5.9% were active in any assay of this set; here they are far more common.

For OC12ONC(c3ccccn3)C1N1CCC2CC1 (configuration not stated) the results were DAX1 inh -1, HSP90 inh -5, AHR activator 5, HSF1 inhib 4, HSF-1 act -4, FXN GAA850 act 18*, GAA30 counter 34* and GAA850 confirm 16*.
Screening Nc1cc(Cl)c2nonc2c1[N+](=O)[O-] returned DAX1 inh 1, HSP90 inh 2, AHR activator 1, FXN GAA850 act 43*, GAA30 counter 14 and GAA850 confirm 86*.
COC(=O)C1=C(c2cccc(C#N)c2)C[C@@H]2CC[C@H]1N2C(=O)N1CCCCC1 was read as DAX1 inh 1, AHR activator 2 and FXN GAA850 act 0.
Screening COc1cc(C=C2C(=O)NC(=O)NC2=O)ccc1OCc1ccc([N+](=O)[O-])cc1 returned DAX1 inh 2, HSP90 inh 1 and FXN GAA850 act 6.
Screening Cc1ccc(S(=O)(=O)N2CC2(C)CCl)cc1 (configuration not stated) returned DAX1 inh 4, HSP90 inh -1, AHR activator 0, HSF1 inhib 18, HSF-1 act 50 and FXN GAA850 act 0.
`O=c1[nH]c(=S)[nH]c(O)c1CN1CCCCC1` gave DAX1 inh -2, HSP90 inh 2, AHR activator -1, HSF1 inhib -3, HSF-1 act 7 and FXN GAA850 act 0.
